# Results as given in the supplement of paper PMC8728848.
# Shown is part of a subset that was picked to be rich in the strongest signals.
# Experiments:
# Test in all cases: glycan array binding signal (z-score within array); higher = stronger binding
# Conditions in all cases: glycan notation: IUPAC condensed, linker removed
# [1] = target: GlcNAc(a1-4)Gal(b1-4)GlcNAc(b1-3)Gal(b1-4)GlcNAc(b1-3)Gal(b1-4)GlcNAc
# Procedure, shortened: (§1)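 Negative Z-scores can be read as non-binding. The Z-score is calculated within each array and then averaged across arrays of one protein sequence at different concentrations or buffers and across linkers. Arrays, 3228 in all, were curated from the Consortium for Functional Glycomics database and kept only where the protein sequence was available.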
# [2] = target: GlcNAc(a1-4)Gal(b1-4)GlcNAc(b1-3)Gal(b1-4)[Fuc(a1-3)]GlcNAc(b1-3)Gal(b1-4)[Fuc(a1-3)]GlcNAc
# Procedure, shortened: as §1
# [3] = target: GlcNAc(b1-2)Man(a1-3)[GlcNAc(b1-2)Man(a1-6)]Man(b1-4)GlcNAc(b1-4)GlcNAc
# Procedure, shortened: as §1
# [4] = target: GlcNAc(b1-2)[GlcNAc(b1-4)]Man(a1-3)[GlcNAc(b1-2)Man(a1-6)]Man(b1-4)GlcNAc(b1-4)GlcNAc
# Procedure, shortened: as §1
# [5] = target: GlcNAc(b1-2)[GlcNAc(b1-6)]Man(a1-6)[GlcNAc(b1-2)Man(a1-3)]Man(b1-4)GlcNAc(b1-4)GlcNAc
# Procedure, shortened: as §1
# [6] = target: GlcNAc(b1-2)[GlcNAc(b1-6)]Man(a1-6)[GlcNAc(b1-2)Man(a1-3)]Man(b1-4)GlcNAc(b1-4)[Fuc(a1-6)]GlcNAc
# Procedure, shortened: as §1
# [7] = target: GlcNAc(b1-3)Gal(b1-4)GlcNAc(b1-2)[GlcNAc(b1-3)Gal(b1-4)GlcNAc(b1-6)]Man(a1-6)[GlcNAc(b1-3)Gal(b1-4)GlcNAc(b1-2)Man(a1-3)]Man(b1-4)GlcNAc(b1-4)GlcNAc
# Procedure, shortened: as §1
# [8] = target: GlcNAc(b1-3)Gal(b1-4)GlcNAc(b1-6)[GlcNAc(b1-3)]Gal(b1-4)GlcNAc
# Procedure, shortened: as §1
# GlcNAc(b1-3)GalNAc = target: GlcNAc(b1-3)GalNAc
# Procedure, shortened: as §1
# GlcNAc(b1-6)GalNAc = target: GlcNAc(b1-6)GalNAc
# Procedure, shortened: as §1
# [9] = target: Man(a1-2)Man(a1-3)[Man(a1-2)Man(a1-6)]Man(a1-6)[Man(a1-2)Man(a1-2)Man(a1-3)]Man(b1-4)GlcNAc(b1-4)GlcNAc
# Procedure, shortened: as §1
# [10] = target: Man(a1-2)Man(a1-6)[Man(a1-3)]Man(a1-6)[Man(a1-2)Man(a1-2)Man(a1-3)]Man
# Procedure, shortened: as §1
# [11] = target: Neu5Ac(a2-3)Gal(b1-3)GalNAc(b1-4)Gal(b1-4)Glc
# Procedure, shortened: as §1
# [12] = target: Neu5Ac(a2-3)Gal(b1-3)GlcNAc(b1-3)Gal(b1-4)GlcNAc
# Procedure, shortened: as §1
# [13] = target: Neu5Ac(a2-3)Gal(b1-3)[Fuc(a1-4)]GlcNAc
# Procedure, shortened: as §1
# [14] = target: Neu5Ac(a2-3)Gal(b1-4)GlcNAc(b1-2)Man
# Procedure, shortened: as §1
# [15] = target: Neu5Ac(a2-3)Gal(b1-4)GlcNAc(b1-3)Gal(b1-4)GlcNAc(b1-3)GalNAc
# Procedure, shortened: as §1
# [16] = target: Neu5Ac(a2-3)Gal(b1-4)GlcNAc(b1-3)Gal(b1-4)GlcNAc(b1-6)[Gal(b1-3)]GalNAc
# Procedure, shortened: as §1
# [17] = target: Neu5Ac(a2-3)Gal(b1-4)GlcNAc(b1-6)GalNAc
# Procedure, shortened: as §1
# [18] = target: Neu5Ac(a2-3)Gal(b1-4)[Fuc(a1-3)]GlcNAc(b1-2)Man
# Procedure, shortened: as §1
# [19] = target: Neu5Ac(a2-3)Gal(b1-4)[Fuc(a1-3)]GlcNAc(b1-3)Gal
# Procedure, shortened: as §1
# [20] = target: Neu5Ac(a2-3)Gal(b1-4)[Fuc(a1-3)]GlcNAc(b1-3)Gal(b1-4)GlcNAc
# Procedure, shortened: as §1
# [21] = target: Neu5Ac(a2-3)Gal6S(b1-4)[Fuc(a1-3)]GlcNAc
# Procedure, shortened: as §1
# [22] = target: Neu5Ac(a2-6)Gal(b1-4)GlcNAc(b1-2)Man(a1-3)Man(b1-4)GlcNAc(b1-4)GlcNAc
# Procedure, shortened: as §1
# [23] = target: Neu5Ac(a2-6)Gal(b1-4)GlcNAc(b1-2)Man(a1-3)[Neu5Ac(a2-3)Gal(b1-4)GlcNAc(b1-2)Man(a1-6)]Man(b1-4)GlcNAc(b1-4)GlcNAc
# Procedure, shortened: as §1
# [24] = target: Neu5Ac(a2-6)Gal(b1-4)GlcNAc(b1-3)[Neu5Ac(a2-6)Gal(b1-4)GlcNAc(b1-6)]GalNAc
# Procedure, shortened: as §1
# [25] = target: Neu5Ac9Ac(a2-3)Gal(b1-4)GlcNAc
# Procedure, shortened: as §1
# [26] = target: Neu5Gc(a2-3)Gal(b1-3)GlcNAc
# Procedure, shortened: as §1
# Neu5Gc(a2-3)Gal(b1-4)Glc = target: Neu5Gc(a2-3)Gal(b1-4)Glc
# Procedure, shortened: as §1
binder,measurement,setting,value
"SSR1 (Sclerotium rolfsii), A0A0M3KL30 (protein) TYKITVRVYQTNPDAFFHPVEKTVWKYANGGTWTITDDQHVLTMGGSGTSGTLRFHADNGESFTATFGVHNYKRWCDIVTNLAADETGMVINQQYYSQKNREEARERQLSNYQVKNAKGRNFQIVYTEAEGNDLHANLIIG",glycan array binding signal (z-score),[1],6.33
same,glycan array binding signal (z-score),[2],3.01
same,glycan array binding signal (z-score),[3],5.28
same,glycan array binding signal (z-score),[4],3.04
same,glycan array binding signal (z-score),[5],3.93
same,glycan array binding signal (z-score),[6],3.66
same,glycan array binding signal (z-score),[7],1.32
same,glycan array binding signal (z-score),[8],0.953
same,glycan array binding signal (z-score),GlcNAc(b1-3)GalNAc,0.954
same,glycan array binding signal (z-score),GlcNAc(b1-6)GalNAc,1.03
same,glycan array binding signal (z-score),[9],-0.548
same,glycan array binding signal (z-score),[10],-0.348
same,glycan array binding signal (z-score),[11],-0.271
same,glycan array binding signal (z-score),[12],-0.343
same,glycan array binding signal (z-score),[13],-0.341
same,glycan array binding signal (z-score),[14],-0.313
same,glycan array binding signal (z-score),[15],0.407
same,glycan array binding signal (z-score),[16],1.06
same,glycan array binding signal (z-score),[17],-0.334
same,glycan array binding signal (z-score),[18],-0.374
same,glycan array binding signal (z-score),[19],-0.342
same,glycan array binding signal (z-score),[20],-0.324
same,glycan array binding signal (z-score),[21],-0.349
same,glycan array binding signal (z-score),[22],-0.341
same,glycan array binding signal (z-score),[23],-0.339
same,glycan array binding signal (z-score),[24],-0.297
same,glycan array binding signal (z-score),[25],-0.27
same,glycan array binding signal (z-score),[26],-0.329
same,glycan array binding signal (z-score),Neu5Gc(a2-3)Gal(b1-4)Glc,-0.278
